TDP1 cell CPT – growth inhibition of DT40 Tdp1-/-;hTDP1 cells with camptothecin (screen for TDP1 inhibitors) | chicken DT40 Tdp1-/-;hTDP1 cells + 20 nM CPT, ATP luminescence, 48 h | 12% of 420,000 active | Potency, µM (highest dose often 46.2 µM), actives largely listed as inhibitors; note: nearly all actives have a fitted effect of over 55% in size
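Chicken DT40 Tdp1-/- cells complemented with human TDP1, 400 cells/well, exposed to compounds plus 20 nM camptothecin for at least 48 h at 37 C; viability read as ATP content by CellTiter-Glo luminescence.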
Giardia kill – Giardia lamblia killing; activity change, % at 7.66 µM, hits read low; Giardia lamblia trophozoite viability; 0.15% of 340,000 active; in the data active = activity change below about -80%; inconclusive = between about -30% and that limit;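 note: parasites exposed to compound for two days anaerobically before the ATP read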
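Giardia lamblia trophozoites (100 cells/well) were incubated with compounds for 48 h at 37 deg C under anaerobic conditions. Viability was read as ATP content by one-step luminescence after 15-30 min at room temperature.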
DT40 TDP1 no CPT – qHTS for Inhibitors of human tyrosyl-DNA phosphodiesterase 1 (TDP1): qHTS in cells in absence of CPT | 15% of 420,000 active | Potency, µM (top dose mostly 46.2 µM), hits mostly inhibitors | DT40 Tdp1-/- hTDP1 cells, no CPT, ATP luminescence, 48 h; note: nearly all actives have a fitted effect of over 55% in size
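Chicken DT40 Tdp1-/- cells complemented with human TDP1, screened without camptothecin (DMSO vehicle only), 400 cells/well. Compounds pin-transferred, cells incubated at 37 °C for at least 48 hr. Growth read as ATP-dependent luminescence (CellTiter-Glo, 30 min at RT).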
IL1B secr inh – inflammasome signaling inhibition, IL-1 beta readout; 4.7% of 360,000 active; activity change, % at 57.5 µM; THP-1 LPS/ATP IL-1B secretion, AlphaLISA, 16 h; hits give low values; in the data active = activity change below about -50%; inconclusive = mostly about -30% to -49%
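THP-1 cells pretreated 1 hr with compounds (up to 57.5 uM final), then stimulated with LPS (250 ng/mL final) plus ATP (1.25 mM final); secreted IL-1B measured by AlphaLISA after 16 hr, decreased signal indicating inhibition.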
ELG1 DNA repair – inhibitors of ELG1-dependent DNA repair in HEK293T cells; HEK293T ELG1-luciferase reporter, luminescence, 16 h; DNA damage induced by 5-fluorouridine; Potency, µM (series often up to 46.1 µM), most hits filed as inhibitors; 2.3% of 330,000 active; AID 504467; note: nearly all actives have a fitted effect of over 55% in size
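5-Fluorouridine DNA damage + compound/DMSO, 2,000 cells/well, 16 h, 37 °C/5% CO2. ONE-Glo, 30 min RT, luminescence. Readout = decrease in reporter signal.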
TDP1 block – inhibitors of human tyrosyl-DNA phosphodiesterase TDP1 | Q9NUW8 | recombinant TDP1, AlphaScreen DNA substrate cleavage | Potency, µM (doses to about 130 µM), hits mostly inhibitors | 0.28% of 350,000 active; note: nearly all actives have a fitted effect of over 40% in size
Target sequence (Q9NUW8 whole entry, looked up): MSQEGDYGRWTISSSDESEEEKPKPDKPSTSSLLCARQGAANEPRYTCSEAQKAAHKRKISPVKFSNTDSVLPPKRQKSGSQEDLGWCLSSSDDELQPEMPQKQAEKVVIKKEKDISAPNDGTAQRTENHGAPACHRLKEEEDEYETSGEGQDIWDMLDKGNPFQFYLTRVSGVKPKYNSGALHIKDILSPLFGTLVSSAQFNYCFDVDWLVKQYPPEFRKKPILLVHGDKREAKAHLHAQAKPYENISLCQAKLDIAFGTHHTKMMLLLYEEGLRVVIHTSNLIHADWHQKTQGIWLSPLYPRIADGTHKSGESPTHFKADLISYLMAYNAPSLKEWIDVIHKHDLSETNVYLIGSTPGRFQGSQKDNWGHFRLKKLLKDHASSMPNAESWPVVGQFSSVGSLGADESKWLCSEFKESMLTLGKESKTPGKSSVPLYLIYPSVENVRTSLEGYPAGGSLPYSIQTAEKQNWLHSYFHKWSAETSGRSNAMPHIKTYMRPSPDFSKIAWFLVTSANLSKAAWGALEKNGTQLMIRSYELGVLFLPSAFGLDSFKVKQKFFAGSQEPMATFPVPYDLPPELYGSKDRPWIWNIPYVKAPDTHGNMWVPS
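Steps: enzyme plus compound, 15 min RT; add biotin/phosphotyrosine-FITC oligonucleotide (15 nM final), react 5 min; add donor/acceptor beads (10 ug/ml final), 10 min; read AlphaScreen. Tdp1 at 1 nM final.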
A number is an active result; ! = not active in a repeat; [ ] = another dose, or the depositor's remark. Most compounds without a hit are left out; they make up all but 19% or so of the library. Unless noted, calls come from the whole dose curve; as a rule, active = well fitted curve in the direction sought with a large enough effect; inconclusive = small, poorly fitted or top-dose-only effect, or another doubt; inactive = no such curve, though single readings can be large; an effect the other way counts as inactive or inconclusive.

Screening CC(=O)N1CCN(C(=O)CNc2cc(C(F)(F)F)ccc2OCC(F)(F)F)CC1 returned TDP1 cell CPT inactive, Giardia kill inactive, DT40 TDP1 no CPT inactive, IL1B secr inh -57.0, ELG1 DNA repair inactive and TDP1 block inactive.
`Cc1ccc(NC(=O)c2cccc(NC(=O)CC3SC(N4CCCCC4)=NC3=O)c2)nc1` (stereo unspecified) gave TDP1 cell CPT inconclusive, Giardia kill inactive, DT40 TDP1 no CPT inconclusive, IL1B secr inh inactive, ELG1 DNA repair inactive and TDP1 block inactive[0.505 µM].
`Cc1nn(C)c(C)c1Nc1ccc(N2C(=O)C3C4C=CC(C4)C3C2=O)cc1[N+](=O)[O-]` (stereo unspecified) gave TDP1 cell CPT inconclusive, Giardia kill inactive, DT40 TDP1 no CPT 23µM, IL1B secr inh inactive, ELG1 DNA repair inconclusive and TDP1 block inactive.
Screening Cc1ccc(OCC(=O)N/N=C\c2ccc(C)o2)c([N+](=O)[O-])c1 returned TDP1 cell CPT inconclusive, Giardia kill inactive, DT40 TDP1 no CPT inconclusive, IL1B secr inh inactive, ELG1 DNA repair inactive and TDP1 block inactive.
Screening Cc1ccc2nc(-c3ccsc3)c(NC3CCCC3)n2c1 returned TDP1 cell CPT 10µM, Giardia kill inactive, DT40 TDP1 no CPT 13µM, IL1B secr inh inactive, ELG1 DNA repair inactive and TDP1 block inactive.
CC(=O)[C@H]1CC[C@H]2[C@@H]3C=CC4=CC(=O)CC[C@@]4(C)[C@@H]3CC[C@]12C was read as TDP1 cell CPT 15µM!, Giardia kill inactive, DT40 TDP1 no CPT 13µM, IL1B secr inh inactive and ELG1 DNA repair inactive.
COc1ccc(NC(=O)c2c(-c3c(Cl)cccc3Cl)noc2C)c(OC)c1 was read as TDP1 cell CPT inconclusive, Giardia kill inactive, DT40 TDP1 no CPT inconclusive, IL1B secr inh inconclusive, ELG1 DNA repair 23.1µM and TDP1 block inactive.
`C/C(=N\Nc1nc(C(C)(C)C)cs1)c1ccccc1` gave TDP1 cell CPT 23µM, Giardia kill inactive, DT40 TDP1 no CPT 23µM, IL1B secr inh inactive, ELG1 DNA repair inconclusive and TDP1 block inactive.
For COc1ccc(OC)c(CCNC(=O)c2csc3c2CCCCC3)c1 the results were TDP1 cell CPT inconclusive, DT40 TDP1 no CPT inconclusive and TDP1 block inactive.
For CC1CCCCN1CCNC(=O)c1ccc2c(=O)n(Cc3ccc(Cl)cc3)c(=S)[nH]c2c1 (stereo unspecified) the results were TDP1 cell CPT inconclusive, Giardia kill inactive, DT40 TDP1 no CPT inconclusive, IL1B secr inh -97, ELG1 DNA repair inconclusive and TDP1 block inactive.
For CCCCNCCCOc1ccc(C)cc1Br the results were TDP1 cell CPT 18.4µM, Giardia kill inactive, DT40 TDP1 no CPT 16.4µM, ELG1 DNA repair inactive and TDP1 block inactive.
CC(=O)N(c1cc(C)ccc1C)c1ccccc1[N+](=O)[O-] was read as TDP1 cell CPT inconclusive, Giardia kill inactive, DT40 TDP1 no CPT inconclusive and IL1B secr inh inactive.
CO/N=C/NC(=O)N1OC[C@@H]2COc3ccc4ccccc4c3[C@@H]21 was read as TDP1 cell CPT inactive, Giardia kill inactive, DT40 TDP1 no CPT inactive, IL1B secr inh inactive, ELG1 DNA repair inactive and TDP1 block inactive.
O=C(NN1CCCC1)NS(=O)(=O)c1ccc(Cl)cc1 was read as TDP1 cell CPT inactive and DT40 TDP1 no CPT inactive.
Screening COC(=O)c1sccc1S(=O)(=O)N(CC(=O)Nc1cc(F)ccc1F)c1ccc(C)c(C)c1 returned TDP1 cell CPT inconclusive, DT40 TDP1 no CPT 13µM and TDP1 block inactive.
Screening C=CCOC(/C=C/c1ccccc1)CC (stereo unspecified) returned Giardia kill inactive and TDP1 block inactive.
O=S1(=O)CC(N2CCC(c3ccccc3)CC2)CN1Cc1ccccc1 (stereo unspecified) was read as TDP1 cell CPT inconclusive, DT40 TDP1 no CPT inconclusive and IL1B secr inh inactive.
CCOc1ccc(-c2[nH]ncc2Oc2cccc(OC)c2)c(O)c1 was read as TDP1 cell CPT inconclusive, Giardia kill inactive, DT40 TDP1 no CPT inconclusive, IL1B secr inh inactive, ELG1 DNA repair inactive and TDP1 block inactive.
For CN1CSC2=C(C#N)C(c3cccc(OCc4ccccc4)c3)CC(=O)N2C1 (stereo unspecified) the results were TDP1 cell CPT 21µM, Giardia kill inactive, DT40 TDP1 no CPT inconclusive, IL1B secr inh inactive, ELG1 DNA repair inactive and TDP1 block inactive.
For CCOC(=O)C1=CC[C@@H](c2ccccc2)N(S(=O)(=O)c2ccc(C)cc2)[C@H]1C the results were TDP1 cell CPT inconclusive, DT40 TDP1 no CPT 23µM and IL1B secr inh inactive.
CCC(=O)N1CCc2cc(CNS(=O)(=O)c3c(C)cc(C)cc3C)ccc21 was read as TDP1 cell CPT inconclusive, DT40 TDP1 no CPT 21µM and TDP1 block inactive.
For NCC(O)CN1CCN(Cc2ccccc2)CC1 (stereo unspecified) the results were TDP1 cell CPT inactive, Giardia kill inactive, DT40 TDP1 no CPT inactive, IL1B secr inh inactive and ELG1 DNA repair inactive.
For COc1ccc(Cl)cc1NC(=O)C(C)OC(=O)Cn1cc(C(F)(F)F)ccc1=O (stereo unspecified) the results were TDP1 cell CPT inconclusive, Giardia kill inactive, DT40 TDP1 no CPT inactive, IL1B secr inh inactive, ELG1 DNA repair inactive and TDP1 block inactive.
Screening Cn1cc(-c2nc3cnc(Oc4cccc(Cl)c4)nc3n(C3CC3)c2=O)c2ccccc21 returned TDP1 cell CPT inactive and DT40 TDP1 no CPT inactive.
CCCCN1C(C(=O)c2ccccc2)=C(OC(C)=O)c2ccccc2S1(=O)=O was read as TDP1 cell CPT 5.17µM, DT40 TDP1 no CPT 4.61µM and TDP1 block inactive.
`Cc1cc(Br)ccc1NC(=O)CN(C)C(=O)c1cc(S(=O)(=O)N(C)C)ccc1N1CCCC1` gave TDP1 cell CPT inactive, Giardia kill inactive, DT40 TDP1 no CPT inconclusive, IL1B secr inh inactive, ELG1 DNA repair inactive and TDP1 block inactive.
For Cn1c(=O)c2c(nc(N/N=C/c3ccc(OC(=O)c4ccco4)cc3)n2Cc2ccccc2Cl)n(C)c1=O the results were TDP1 cell CPT 6.5µM, Giardia kill inactive, DT40 TDP1 no CPT 8.2µM, IL1B secr inh inactive, ELG1 DNA repair 16µM and TDP1 block inactive.
`CC(C)Nc1nc(C#N)nc(Nc2ccccc2)n1` gave TDP1 block inactive.
COc1cccc(-c2nn(-c3ccccc3)cc2C(=O)Nc2nccs2)c1 was read as TDP1 cell CPT inconclusive, Giardia kill inactive, DT40 TDP1 no CPT inconclusive, IL1B secr inh inconclusive, ELG1 DNA repair inconclusive and TDP1 block inactive.
Cc1ccc(NN2C(=O)C=C(c3ccccc3)C2=O)cc1 was read as TDP1 cell CPT 5.8µM, Giardia kill inactive, DT40 TDP1 no CPT 7.3µM, IL1B secr inh inactive, ELG1 DNA repair inconclusive and TDP1 block inactive.
Screening CCCCN(C)CCNC(=O)C(NC(=O)C1CCC(C)CC1)C(C)C (stereo unspecified) returned TDP1 cell CPT inactive, Giardia kill inactive, DT40 TDP1 no CPT inactive, IL1B secr inh inactive, ELG1 DNA repair inactive and TDP1 block inactive.

Source: PubChem
